esBAF inh – SWI/SNF esBAF complex inhibition; mouse ES cells, Bmi1-luciferase knock-in reporter, 24 h; 100% = twice the neutral-well signal; reporter increase, % at 12.5 µM; 350,000 tested, 2% active; AID 602393; in the data active = activation above about 40%; inconclusive = no clear call, values can overlap the other calls;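 note: a rise in the Bmi1 reporter signal indicates esBAF inhibition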
PvdQ acylase – P. aeruginosa PvdQ acylase inhibition | inhibition, % at 10 µM | 340,000 tested, 0.063% active | AID 488965 | purified PvdQ acylase, fluorescence plate reader; in the data active = inhibition above about 30%, passing the limit was not always enough; inconclusive = no clear call, values can overlap the other calls
Vif inh – blocks HIV Vif function. HEK293T cells, Vif self-association by quenched fluorescence, imaging, 24 h. 340,000 tested, 0.35% active. inhibition, % at 7.49 µM; in the data active = inhibition above about 50%, passing the limit was not always enough; inconclusive = no clear call, values can overlap the other calls; inactive = below about 31%
Wnt bcat act – activates Wnt/beta-catenin signaling in a reporter cell assay; activation, % at 9.35 µM; activator, plate reader; 300,000 tested, 1.2% active; in the data active = activation above about 30%, passing the limit was not always enough; inconclusive = no clear call, values can overlap the other calls
Glyco luc inh – N-linked glycosylation inhibition; D54 ERlucT glycosylation luciferase reporter, 24 h; percent of 100 nM tunicamycin response; reporter increase, % at 12.5 µM; 360,000 tested, 0.23% active; AID 588692;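 active = mean luciferase reporter signal, scaled so untreated is 0 and the glycosylation-blocking control 100, at or above a set limit in every replicate; inconclusive = mean reaches the limit but not every replicate does; inactive = mean below the limit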;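 note: luciferase carries N-glycosylation sites so blocking glycosylation raises the light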
MITF act – MITF TRPM1 promoter activation in melanoma cells. 300,000 tested, 0.75% active. SK-MEL-5 TRPM1-promoter luciferase, 24 h; % of positive control, neutral wells = 0. activation, % at 12.5 µM;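 active = mean activation of at least 80% with every replicate also reaching 80%; inconclusive = mean reaches 80% but some replicate falls short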
Each line names hits and unclear results; the compound was inactive in the other large screens. The list is not random: actives were taken first. Their share in the collection is about 2.9%.

CC(NC(=O)N(Cc1ccccc1)Cc1ccc2c(c1)OCO2)(C(F)(F)F)C(F)(F)F	Vif inh 83 (no result: MITF act)
Cc1c(C(=O)N2CCCC(C(F)(F)F)C2)oc2ccccc12 (stereo unspecified)	none
Cc1cc(C(=O)Nc2cccc3c2O[C@@H](CN(C)Cc2ccc(Cl)c(Cl)c2)[C@@H](C)CN([C@H](C)CO)C3=O)n(C)n1	none (no result: PvdQ acylase, Vif inh, Wnt bcat act, Glyco luc inh, MITF act)
Oc1ccc(-c2csc(Nc3ncccn3)n2)cc1O	none (no result: esBAF inh)
COc1cc(OC)cc(-c2ncc3ccccn23)c1	none (no result: Wnt bcat act)
CC1CCCCN1C(=O)CSc1nnc(-c2ccc(Cl)s2)o1 (stereo unspecified)	esBAF inh 63 (no result: Vif inh, Wnt bcat act)
Cc1ccc(S(=O)(=O)N(C)C[C@H]2Oc3c(NS(=O)(=O)c4ccc(Cl)cc4)cccc3C(=O)N([C@@H](C)CO)C[C@H]2C)cc1	none (no result: PvdQ acylase, Vif inh, Wnt bcat act, Glyco luc inh, MITF act)
COc1cccc(NC(=O)N2C[C@@H](O)COC[C@H]3O[C@H](CC(=O)NC4CCCC4)CC[C@@H]32)c1	none (no result: PvdQ acylase, Vif inh, Wnt bcat act, Glyco luc inh, MITF act)
O=C(NCC[C@H]1CC[C@@H](NS(=O)(=O)c2ccccc2)[C@@H](CO)O1)c1cc(Cl)cc(Cl)c1	none (no result: PvdQ acylase, Vif inh, Wnt bcat act, Glyco luc inh, MITF act)
O=C(O)c1cccnc1SCc1cn2cc(Cl)ccc2n1	none
Cc1cc(C(=O)Nc2ccc3c(c2)C(=O)N(C)[C@H]2CC[C@@H](CC(=O)N[C@@H](C)c4ccccc4)O[C@H]2CO3)no1	none (no result: PvdQ acylase, Vif inh, Wnt bcat act, Glyco luc inh, MITF act)
C[C@@H]1CCCCO[C@H](CN(C)C(=O)Nc2ccc(F)cc2)[C@H](C)CN([C@@H](C)CO)C(=O)c2cc(NC(=O)Nc3cccc4ccccc34)ccc2O1	none (no result: PvdQ acylase, Vif inh, Wnt bcat act, Glyco luc inh, MITF act)
COc1ccccc1C(=O)Nc1nnc(-c2ccc(F)cc2)s1	esBAF inh 52 (no result: MITF act)
CSc1nc2ccc(NC(=O)C3CCCO3)cc2s1 (stereo unspecified)	Wnt bcat act 49.5, MITF act inconclusive
COc1ccc(-c2cn3ccccc3n2)cc1	none
Cc1ccc(-n2c(C)c(C)c3c(NCCCO)ncnc32)cc1	esBAF inh 59
O=C(Nc1nc2ccccc2s1)c1ccc(F)cc1	Wnt bcat act 47
Cc1ccsc1C(=O)OCc1cc(=O)n2ccsc2n1	Wnt bcat act 54
CSc1ncccc1C(=O)OCC(=O)c1cc(C)n(C)c1C	Wnt bcat act 53, MITF act 92
COc1cccc2sc(NNC(=O)C3=COCCO3)nc12	esBAF inh 46.5
CCCNC(=O)C[C@H]1CC[C@@H]2[C@H](COC[C@@H](O)CN2C(=O)c2cccnc2)O1	none (no result: PvdQ acylase, Vif inh, Wnt bcat act, Glyco luc inh, MITF act)
O=C(NCc1cccc(F)c1)[C@@H]1[C@@H](CO)[C@@H]2Cn3c(ccc(-c4ccccc4)c3=O)[C@H]1N2CC1CC1	none (no result: PvdQ acylase, Vif inh, Wnt bcat act, Glyco luc inh, MITF act)
Nc1ccc(-c2nnn(Cc3ccccc3)n2)cc1	none (no result: MITF act)
Cc1cc2nc(-c3ccc(SCC(=O)Nc4ccc(S(=O)(=O)N5CCCC5)cc4)nc3)[nH]c2cc1C	Wnt bcat act 47 (no result: esBAF inh)
CCCC(=O)Nc1ccc2oc(-c3cccnc3)nc2c1	Wnt bcat act 36.5 (no result: esBAF inh)
CCOc1ccccc1NC(=O)CN(c1ccc(OC)cc1)S(=O)(=O)c1c(C)noc1C	Glyco luc inh 34
Fc1ccc(-c2ncc3ccccn23)cc1	none (no result: esBAF inh)
CCCNC(=O)[C@H]1[C@H](CO)[C@H]2Cn3c(ccc(C4=CCCC4)c3=O)[C@@H]1N2C(=O)C1CC1	none (no result: PvdQ acylase, Vif inh, Wnt bcat act, Glyco luc inh, MITF act)
Cc1ccc(C(=O)c2cc3ccccc3o2)cc1[N+](=O)[O-]	esBAF inh 67
CN(C)/C=C(\C#N)C(=O)Nc1ccc(F)c(Cl)c1	Wnt bcat act 37 (no result: esBAF inh, MITF act)
CSc1nc2ccc(NC(=O)NC(=O)c3c(F)cccc3F)cc2s1	none (no result: esBAF inh, MITF act)
COc1cc(NC(=S)NC(=O)c2ccco2)ccc1NC(=O)C(C)C	none (no result: esBAF inh)
CC(C)NC(=O)N(C)C[C@@H]1OCCCC[C@H](C)Oc2ccc(NC(=O)Nc3ccc4c(c3)OCO4)cc2C(=O)N([C@H](C)CO)C[C@@H]1C	esBAF inh 48 (no result: PvdQ acylase, Vif inh, Wnt bcat act, Glyco luc inh, MITF act)
O=C1N(Cc2cccc(Cl)c2)C[C@@H]2C[C@@H](c3ccccn3)N3CCC[C@@]123	Wnt bcat act 33.1
CN(C)CC#Cc1ccc([C@H]2[C@@H](CO)N3CCCCN(C(=O)Nc4ccc(F)cc4)C[C@@H]23)cc1	none (no result: PvdQ acylase, Vif inh, Wnt bcat act, Glyco luc inh, MITF act)
Cn1cccc1/C=C1\CCc2ccccc2C1=O	Wnt bcat act 34
C[C@@H]1CN([C@H](C)CO)C(=O)c2cc(NC(=O)NC3CCCCC3)ccc2O[C@@H](C)CCCCO[C@@H]1CN(C)CC1CCCCC1	none (no result: PvdQ acylase, Vif inh, Wnt bcat act, Glyco luc inh, MITF act)
Cc1ccsc1C(=O)OCc1nnc(-c2ccccc2)o1	esBAF inh 62.9, MITF act 95.9
S=C(NCc1cccs1)Nc1cccc(Cl)c1	none
COc1cccc(N/N=C/c2cccc(Br)c2O)c1	esBAF inh 52.7, Wnt bcat act 34.6 (no result: Vif inh)
COc1ccc(-c2cc(C(=O)Nc3ccc4c(c3)OCO4)no2)cc1	Vif inh 53
CCn1cc(Br)c(C(=O)Nc2ccc(Cl)c(Cl)c2)n1	esBAF inh 65 (no result: Wnt bcat act)
O=C(/C=C/c1ccc([N+](=O)[O-])cc1)/C=C/c1ccco1	Glyco luc inh 30.9 (no result: esBAF inh)
CC(=O)N(c1ccccc1)c1nnc(-c2cnc(C)cn2)s1	MITF act 97.7 (no result: esBAF inh)
N#C/C(=C\c1ccccc1C(F)(F)F)C(=O)Nc1ccccc1	none (no result: esBAF inh, Wnt bcat act)
COc1ccc(Oc2ccc(/C=C/C(=O)c3cccc(OC)c3)cc2[N+](=O)[O-])cc1	Glyco luc inh 50 (no result: esBAF inh)
Cc1nn(Cc2ccccc2)c(Cl)c1C(=O)NCCc1ccccc1	Wnt bcat act 47 (no result: esBAF inh)
Cc1nn2cc(-c3ccc(-c4ccccc4)cc3)nc2s1	Wnt bcat act inconclusive
C[C@@H]1CN([C@@H](C)CO)C(=O)c2cc(NC(=O)Nc3ccccc3)ccc2O[C@@H](C)CCCCO[C@H]1CN(C)C(=O)CCC(F)(F)F	none (no result: PvdQ acylase, Vif inh, Wnt bcat act, Glyco luc inh, MITF act)
O=C(C[C@@H]1CC[C@@H](NC(=O)c2ccncc2)[C@H](CO)O1)Nc1ccccc1	none (no result: PvdQ acylase, Vif inh, Wnt bcat act, Glyco luc inh, MITF act)
NC(=O)NC[C@@H]1CC[C@@H](Cc2ccc(-c3ccccc3)cc2)O1	esBAF inh 69, MITF act 118 (no result: Wnt bcat act)
CCOC(=O)N1CCN(c2ccc(Cl)cc2)CC1	PvdQ acylase 44
O=C(c1ccccc1)c1cc2ccccc2o1	esBAF inh 49, MITF act 108
O=C(C[C@H]1C[C@H]2c3cc(NC(=O)Cc4ccncc4)ccc3O[C@H]2[C@H](CO)O1)NCCN1CCCCC1	none (no result: PvdQ acylase, Vif inh, Wnt bcat act, Glyco luc inh, MITF act)
CC(/C=N/NC(=O)c1ccncc1)=C\c1ccccc1	none
CC(C)(C)Nc1nc(-c2ccc3c(c2)CCN3C(=O)C2CC2)cs1	esBAF inh 95, Vif inh inconclusive, Wnt bcat act inconclusive (no result: MITF act)
CNC(=O)C[C@@H]1CC[C@H]2[C@@H](COc3ccc(NC(=O)Cc4cccs4)cc3C(=O)N2C)O1	none (no result: PvdQ acylase, Vif inh, Wnt bcat act, Glyco luc inh, MITF act)
CC(=O)c1ccccc1NC(=O)c1ccc(N2CCCC2=O)cc1	esBAF inh inconclusive
COc1ccc(Cc2nc3ccc(C(=O)NCc4cc(C)no4)cc3o2)cc1	esBAF inh 65, MITF act 91
COc1ccc(CNC(=O)CNC(=O)N2CC(=O)Nc3ccccc32)cc1	none
CC1CCc2c(sc(NC(=O)c3noc4c3CCCC4)c2C(N)=O)C1 (stereo unspecified)	MITF act 141 (no result: esBAF inh)
CNc1cccc(-c2ccc(C(C)=O)s2)n1	esBAF inh 53 (no result: PvdQ acylase, Vif inh, MITF act)
CCc1cccc(CC)c1NC(=O)/C(C#N)=C/c1ccccc1C(F)(F)F	Glyco luc inh 69.4 (no result: esBAF inh, Wnt bcat act)

Compound activity: PubChem BioAssay, Broad Institute
